Shown are actives, neighbours in structure and some others; about 4.1% of the full set was active somewhere.
Gli-Sufu antag: antagonists of Gli-Sufu signaling; Sufu-KO-LIGHT fibroblasts, Gli luciferase reporter luminescence; inhibition, % at 5 µM; 340,000 compounds, 0.74% hits; AID 588413;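 active = inhibition above about 55%, limit read from the data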;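 also: 0% = DMSO-treated cells and 100% = wells with medium but no cells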
KLF5 inhibitor: kruppel-like factor 5 inhibition; DLD-1 KLF5 promoter-luciferase reporter, luminescence; inhibition, % at 5 µM; 290,000 compounds, 0.23% hits;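 active = inhibition above a per-plate limit of that plate's mean compound inhibition plus 3 SD, cut at about 60% in these data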;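 also: 0% = DMSO wells and 100% = LY294002 at 200 µM; higher means less KLF5 promoter-driven luciferase light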
aSyn 5UTR inh: 5' untranslated region of α-synuclein, MLPCN primary screen; alpha-synuclein 5'UTR reporter, inhibitor activity; inhibition, % (tested at 7.5 µM); 300,000 compounds, 0.82% hits; AID 1813; in the data active = inhibition above about 60%;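 also: H4 neuroglioblastoma cells stably carrying SNCA 5'UTR luciferase fusion; 0% = DMSO wells and 100% = positive control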
Jurkat NFkB inh: lowers PMA/ionomycin-induced NF-kB signal in Jurkat cells; AID 435003; inhibition, % at 4 µM; PMA/ionomycin-induced NF-kB luciferase reporter, luminescence; 330,000 compounds, 0.53% hits; in the data active = inhibition above about 50%
Mdm2 MdmX PPI: disrupts the human Mdm2-MdmX interaction; inhibition, % at 8 µM; SaOS-2 split-luciferase Mdm2/MdmX complementation, luminescence; 330,000 compounds, 3% hits;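 active = inhibition of at least 50% at 8 µM in the primary screen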
697 NFkB inh: inhibitors of the PMA/ionomycin-induced NF-kB reporter in 697 B cells; 697 B-cell NF-kB luciferase reporter, 16 h; inhibition, % at 4 µM; 330,000 compounds, 0.33% hits; AID 435022; in the data active = inhibition above about 35%
Jurkat NFkB conf: inhibitors of the PMA/ionomycin-induced NF-kB reporter in Jurkat cells, retest. AID 435020. 2,700 compounds, 27% hits. shares compounds with Jurkat NFkB inh. inhibition, % at 4 µM. Jurkat NF-kB luciferase, 16 h;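 active = inhibition reaching about 45% at 4 µM in either replicate, limit read from the data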;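 also: plate controls were PMA/ionomycin stimulated DMSO wells for no effect and unstimulated DMSO wells for full effect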
697 NFkB conf: inhibitors of the PMA/ionomycin-induced NF-kB reporter in 697 B cells, retest | 697 B-cell NF-kB luciferase, 16 h | inhibition, % at 4 µM | shares compounds with 697 NFkB inh | 2,000 compounds, 35% hits; in the data active = inhibition mostly above about 28%, no sharp cut-off; inactive = mostly below about 22%
Mdm2 MdmX conf: human Mdm2/MdmX binding inhibition, confirmed; shares compounds with Mdm2 MdmX PPI; luminescent assay; inhibition, % at 8 µM; 10,000 compounds, 55% hits; AID 489028; in the data active = inhibition above about 40%
FLuc counter: inhibits full-length luciferase, flagging false Mdm2/MdmX hits; shares compounds with Mdm2 MdmX PPI; 6,200 compounds, 77% hits; inhibition, % at 8 µM; AID 504607; SaOS-2 full-length luciferase counterscreen, luminescence;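 active = mean inhibition at 8 µM reaching about 37%, which flags the compound as non-specific, limit read from the data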;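 also: p53-null SaOS-2 cells with luciferase driven by a doxycycline-inducible promoter; compound on cells about two nights before reading with doxycycline added after day one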
Active calls of the source: *; i = inactive; / = no result shown.

SMILES	Gli-Sufu antag	KLF5 inhibitor	aSyn 5UTR inh	Jurkat NFkB inh	Mdm2 MdmX PPI	697 NFkB inh	Jurkat NFkB conf	Mdm2 MdmX conf	FLuc counter	others
COc1ccc(/C=N\NC(=O)c2cccc(F)c2)cc1COc1ccccc1	49	/	88*	52*	58*	12	53*	64*	75*
Cn1ncc2c(O/N=C(\N)c3ccc(C(C)(C)C)cc3)ncnc21	15	-30	104*	101*	99*	-192	-18	100*	52*
O=[N+]([O-])c1ccc(O)c(/C=N/Nc2nc3ccccc3[nH]2)c1	12	24	47	55*	89*	-65	34	52*	48*
CC(C)(CO)NCc1ccccc1OCC(=O)Nc1ccccc1	3	-17	1	-25	4	5	/	/	/
Cc1cccc(C(=O)n2c(=S)nc3cc(C)ccn32)c1	-85	-117	-60	-132	17	-367	/	/	/	697 NFkB conf=-349
CCCC(=O)Nc1nc2ccc(NC(=O)c3ccccc3F)cc2s1	-38	36	37	60*	55*	-76	27	56*	74*
Cc1cc(/C=N/NC(=O)c2cccs2)c(C)n1-c1ccccc1	-4	-33	-19	-196	93*	i	0	88*	93*	697 NFkB conf=-38
CCOc1ccc(-c2nc(-c3ccccc3C)no2)cc1	/	-58	-9	-167	-223	-267	-124	/	/	697 NFkB conf=-302
O=C(Nc1ccc(-c2nc3ccccc3s2)c(O)c1)C1=COCCO1	-75	-98	-80	-242	-47	-335	-72	/	/	697 NFkB conf=-134
CC1=CC(=O)C(C(C)C)=C/C1=N/OS(=O)(=O)c1ccccc1	-6	-15	-23	81*	100*	-82	0	35	42*
CCOc1ccc(-c2cn3ccccc3n2)cc1	-79	24	/	-153	-135	-197	-62	/	/
CCOc1ccc2ccccc2c1C(=O)N1CCN(c2ccccc2)CC1	6	35	7	68*	58*	-11	9	54*	51*
Cc1ccc(C(=O)O)cc1NC(=O)Nc1cccc2ccccc12	-8	-18	10	10	10	-10	/	/	/
O=C1NC2=C(C(=O)OC2)C(c2ccc(OC(F)(F)F)cc2)N1 (stereo not given)	-7	-32	13	8	-4	4	/	/	/
CC1=C(C(=O)OCc2ccc3c(c2)OCO3)C(c2ccc(Cl)cc2)NC(=O)N1 (stereo not given)	-7	54	41	71*	84*	-18	64*	92*	51*
CC1CCN(c2c(NCc3ccc(C(=O)N4CCc5ccccc54)cc3)c(=O)c2=O)CC1	17	-14	88*	58*	65*	-7	45	53*	39*
C/C(CC(=O)Nc1cccc(Br)c1)=N\NC(=O)c1ccc(O)cc1O	1	-45	-31	-26	-47	1	/	/	/
COc1ccc(S(=O)(=O)NCCC(=O)N2CCCN(C)CC2)cc1	4	/	/	-1	-11	14	/	/	/
CC(=O)c1cc(-c2ccc(F)cc2)n(CCC(=O)Nc2cccc(C)n2)c1C	-2	-37	-21	-4	20	-7	/	/	/
COc1ccccc1C(=O)Nc1nc(-c2ccc(S(=O)(=O)N3CCOCC3)cc2)cs1	66*	1	-12	76*	77*	41*	61*	83*	30	697 NFkB conf=30*
CSc1ccc(C2Nc3cccc4cccc(c34)N2)cc1	9	-34	-57	30	19	-266	/	/	/	697 NFkB conf=-71
Cc1ccc(S(=O)(=O)Nc2ccccc2C(=O)N2CCCCC2C)c(C)c1NS(C)(=O)=O (stereo not given)	-4	-3	22	-13	-2	9	/	/	/
Nc1ccccc1-c1nnc(-c2ccc(-c3ccccc3)cc2)o1	-68	-39	-192	-154	-141	-175	-74	/	/
CCOC(=O)N=Nc1c2ccccc2c2nc3no[nH]c3nc12	97*	1	119*	60*	100*	33	98*	100*	1
CCn1c(O)c(/C=C2\C=Nc3ccccc32)sc1=O	-14	-70	-245	-113	-220	-148	/	/	/
SMILES	Gli-Sufu antag	KLF5 inhibitor	aSyn 5UTR inh	Jurkat NFkB inh	Mdm2 MdmX PPI	697 NFkB inh	Jurkat NFkB conf	Mdm2 MdmX conf	FLuc counter	others
O=C(CCl)N=c1sccn1Cc1ccccc1Cl	3	-8	-11	91*	99*	104*	71*	99*	51*	697 NFkB conf=94*
O=C1N(c2ccccc2)C[C@@H]2C[C@@H](c3cc4ccccc4o3)N3CCC[C@@]123	76*	54	i	72*	98*	-40	-8	98*	35
Cc1ccc(N(C)S(=O)(=O)c2ccc(-c3cnc(C4CC4)o3)cc2)cc1	16	52	84*	52*	61*	-4	52*	55*	79*
Cc1ccc(-c2cc3c(N=O)c4ccccc4c-3n[nH]2)cc1	59*	-17	92*	67*	93*	58*	72*	89*	46*	697 NFkB conf=-32
Cc1ccc(CCC(=O)Nc2ncc(Cc3cccc(Cl)c3Cl)s2)o1	44	5	27	72*	69*	-140	0	66*	76*
NC(N)=N/N=C/c1ccc(OS(=O)(=O)c2ccccc2)cc1	33	-49	-21	50*	57*	-17	5	36	82*
COc1ccc(OC)c(-c2nc(C(=O)NCC3CCCO3)cc3c2[nH]c2ccccc23)c1 (stereo not given)	6	12	9	-11	34	-15	/	/	/
C=CC[C@H](CC(=O)N(CCO)Cc1ccccc1)C(=O)NC[C@@H](OC(=O)[C@@H](CC=C)Cc1ccc(F)cc1)c1ccccc1	3	/	/	-18	23	-15	/	/	/
Cc1nn(CC(=O)Nc2ccc(S(=O)(=O)N(C)C)cc2)c(C)c1[N+](=O)[O-]	14	22	27	0	17	22	/	/	/
CCOc1ccc2nc(C)cc(Nc3cccc([N+](=O)[O-])c3)c2c1	45	-16	17	77*	100*	7	34	100*	51*
NNC(=O)c1cccc(COc2ccccc2Br)c1	-151	-113	-72	-41	-63	-73	/	/	/
CCN(CC)c1ccc2c(c1)OC(N)=C(C#N)C2c1cccnc1 (stereo not given)	62*	19	75*	56*	66*	31	6	60*	92*
COc1cccc(-c2nc(-c3ccc(C(=O)O)cc3)no2)c1	-136	/	-96	-21	-86	-351	/	/	/	697 NFkB conf=-413

Assay outcomes from PubChem BioAssay.
